Screens: PubChem, several laboratories
HTR5A inv ctr – HTR5A inverse agonists in luminescence cell assay, primary screen, counter-screen for OPRM1-OPRD1 heterodimer inverse agonist project, full-deck HTS; HTR5A cell line, inverse agonism; inhibition, % at 9.3 µM; actives 0.083% (n = 340,000); AID 504634, 2011; in the data active means inhibition mostly above about 23%, no sharp cut-off; inactive means mostly below about 18%;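 further: 0% = cells with DMSO and 100% = no-cell wells with DMSO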
HTR5A ag ctr – HTR5A agonists in luminescence cell assay, primary screen, counter-screen for OPRM1-OPRD1 heterodimer agonist project, full-deck HTS. activation, % at 9.3 µM. actives 0.61% (n = 340,000). 5-hydroxytryptamine receptor 5A (Homo sapiens), P47898. cell-based; in the data active means activation mostly above about 9.5%, no sharp cut-off; inactive means mostly below about 7.6%;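 further: 0% = cells with vehicle only and 100% = reference agonist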
MIN6 prolif – inducers of MIN6 beta-cell proliferation, primary screen, ATP luminescence, uHTS; MIN6 cells proliferation, ATPlite luminescence, 48 h; cells starved in 0.2% serum; 100% = growth in 10% serum; proliferation, % at 10 µM; actives 0.29% (n = 330,000); AID 2380, 2010;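 active means compounds whose signal lies at least 3.5 SD above the mean of all wells on their plate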;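 further: 0% = DMSO-treated cells in low-serum medium and 100% = 10% serum control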
V-ATPase pH – regulators of yeast V-ATPase proton pumping, primary screen, pHLuorin cytosolic pH fluorescence; S. cerevisiae; response, % at 10 µM; actives 0.37% (n = 350,000); in the data active means response mostly above about 7.3%, no sharp cut-off; inactive means mostly below about 5.4%; further: actives read high
OPRM1-OPRD1 inv – inverse agonists of MOR-DOR heterodimerization, primary screen, cell-based, luminescence; Mu-type opioid receptor (Homo sapiens) + Delta-type opioid receptor (Homo sapiens), …; cell-based MOR-DOR heterodimer luminescence, inverse agonism; AID 504357, 2011; actives 0.21% (n = 340,000); inhibition, % at 9.3 µM; in the data active means inhibition above about 22%, passing the limit was not always enough;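 further: 0% = cells with DMSO and 100% = wells without cells with DMSO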
Target sequence (P35372 whole entry, looked up): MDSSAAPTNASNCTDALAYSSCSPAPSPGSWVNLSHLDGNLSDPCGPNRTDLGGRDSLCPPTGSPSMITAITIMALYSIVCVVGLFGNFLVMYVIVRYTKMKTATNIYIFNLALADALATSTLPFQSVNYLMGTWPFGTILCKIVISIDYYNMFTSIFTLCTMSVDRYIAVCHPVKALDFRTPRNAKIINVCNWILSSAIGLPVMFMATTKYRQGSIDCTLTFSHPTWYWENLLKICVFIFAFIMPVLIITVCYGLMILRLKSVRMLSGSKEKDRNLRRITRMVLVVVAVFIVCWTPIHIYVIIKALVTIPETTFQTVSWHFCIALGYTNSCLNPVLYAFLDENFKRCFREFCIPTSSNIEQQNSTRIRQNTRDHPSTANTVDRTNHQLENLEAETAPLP
Target sequence (P41143 whole entry, looked up): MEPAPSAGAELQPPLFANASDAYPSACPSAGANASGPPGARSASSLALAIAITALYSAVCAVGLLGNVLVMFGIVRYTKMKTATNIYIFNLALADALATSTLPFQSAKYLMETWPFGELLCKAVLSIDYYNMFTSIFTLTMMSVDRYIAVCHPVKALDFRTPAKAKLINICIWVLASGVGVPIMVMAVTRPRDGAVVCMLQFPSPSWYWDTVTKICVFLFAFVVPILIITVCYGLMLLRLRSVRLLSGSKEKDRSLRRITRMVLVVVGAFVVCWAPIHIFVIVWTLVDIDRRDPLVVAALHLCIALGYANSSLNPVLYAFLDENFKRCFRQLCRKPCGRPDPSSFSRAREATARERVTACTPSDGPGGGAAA
OPRM1-OPRD1 ag – agonists of OPRM1-OPRD1 heterodimerization, primary screen, cell-based, luminescence; AID 504326, 2011; cells; actives 0.3% (n = 340,000); activation, % at 9.3 µM; Mu-type opioid receptor (Homo sapiens) + Delta-type opioid receptor (Homo sapiens), …; in the data active means activation above about 18%;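 further: 0% = vehicle-treated cells and 100% = reference agonist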
* = called active by the depositor; . = no result given. This is a sample that favours compounds with a hit; in the whole collection about 1.7% have one here.

SMILES	HTR5A inv ctr	HTR5A ag ctr	MIN6 prolif	V-ATPase pH	OPRM1-OPRD1 inv	OPRM1-OPRD1 ag
CCCOC(=O)COC(=O)c1ccccc1NC(=O)c1ccccc1	11	-4	-1	20*	6	-1
COc1ccc2ccccc2c1/C=N/NC(=O)c1sc(N)c(C#N)c1C	-39	8	.	-1	-129	24*
Cc1ccc(C(=O)OCC(=O)Nc2ccc(C)c(S(=O)(=O)N3CCCCC3)c2)o1	.	.	.	1	.	.
NCCC(=O)NCCc1cnc[nH]1	23	-3	0	23*	14	-3
CCOc1ccc(CN(C(=O)c2oc3cc(C)ccc3c2C)C2CCS(=O)(=O)C2)cc1 (stereo not drawn)	0	2	-5	-1	-28	5
COc1ccccc1C(=O)OCC(=O)NC(C)CCc1ccccc1 (stereo not drawn)	-46	13*	3	5	19	-4
CC(=O)Nc1ccc(S(=O)(=O)N2CCN(c3ccc(C)c(Cl)c3)CC2)cc1	1	0	2	17*	-68	11
Cc1ccc(NC(=O)c2ccc(NC(=O)c3ccccc3)cc2)cc1C	-2	13*	0	0	-24	5
CC1Sc2ccc(C(=O)NCc3cccc(C(F)(F)F)c3)cc2NC1=O (stereo not drawn)	10	-4	0	-8	-6	2
COc1cc(NS(=O)(=O)c2ccc(C)cc2)c2ncccc2c1	18	-3	-6	-4	47*	-9
CC(C)(C)OC(=O)N1CCC(NC(=O)c2[nH]cnc2C(=O)Nc2ccccc2F)CC1	.	.	.	-1	.	.
O=C(NC(=S)Nc1cccc2c(O)cccc12)c1ccccc1[N+](=O)[O-]	2	2	-8	1	1	0
O=C(Nc1ccc2c(c1)CCC2)c1cnc(Cl)c(Cl)c1	-29	11*	-3	-3	-47	9
Cc1[nH]n2c(=O)c3c(nc2c1-c1ccc(Cl)cc1)CCC3	-56	20*	-5	-6	7	-1
O=C(CCc1nnc2ccc(NCc3ccco3)nn12)Nc1ccc(F)cc1F	16	1	0	-1	13	-3
N#CCCn1nc(-c2ccc([N+](=O)[O-])cc2)cc1Nc1ccccc1NC(=O)C(F)(F)F	6	4	0	2	-11	2
O=[N+]([O-])c1ccc(C=Nc2ccc(Cl)c([N+](=O)[O-])c2)s1	-9	3	-5	145*	-23	4
CCc1cc(C(=O)NCC(c2cccs2)N2CCOCC2)sc1C (stereo not drawn)	-25	-5	-1	-4	8	-1
c1ccc(Nc2nc(N3CCCC3)nc(N3CCCC3)n2)cc1	20	13*	-3	3	-8	2
CCNC(=O)C1CC(=O)N(Cc2ccc3c(c2)OCO3)C(=Nc2ccc(OCC)cc2)S1 (stereo not drawn)	-6	9.0*	1	0	2	0
O=C(COc1ccc(Cl)cc1)NCCSCc1cccc(Cl)c1	11	1	-2	-5	7	-1
COc1cc(CNCCc2c[nH]c3ccccc23)ccc1OCc1ccccc1F	2	-3	-4	2	6	-1
CCOCCn1c(SCc2ccc(C)cc2)nc2c1c(=O)[nH]c(=O)n2C	-32	13*	7	0	0	0
CC1(C)COCN1C(=O)c1ccc(C#N)cc1	-20	5	-4	-1	19	-4
Cc1ccc(C)c(C(=O)CCC(=O)NNC(=O)Cn2nc(C)cc2C)c1	1	0	0	-2	9	-1
SMILES	HTR5A inv ctr	HTR5A ag ctr	MIN6 prolif	V-ATPase pH	OPRM1-OPRD1 inv	OPRM1-OPRD1 ag
CNC[C@@H](CC1CCCCC1)NC[C@H](CC(C)C)NCCc1cccc(C(F)(F)F)c1	-14	13*	-8	8	-140	25*
Cc1cc(C)nc(NC(=O)c2cc(-c3ccc4c(c3)OCO4)nc3ccccc23)c1	-9	4	-2	14*	4	-1
C=CCOc1ccc(C(=O)Nc2ncn[nH]2)cc1	-3	1	-4	1	-2	0
COc1ccc(C2=NN(S(=O)(=O)c3ccccc3)C(c3ccccc3)C2)cc1 (stereo not drawn)	-4	2	-5	2	11	-2
CCCOc1ccc(C(=O)NC(=S)NNC(=O)c2c(-c3ccccc3)noc2C)cc1	44*	-12	-3	4	46*	-9
O=C(NCc1cccnc1)c1cccc(S(=O)(=O)N2CCOCC2)c1	13	-5	3	15*	2	-1
CN(Cc1nc(-c2cccs2)no1)CC1COCCO1 (stereo not drawn)	-8	3	-1	-8	14	-3
O=C(NCCc1ccccc1)c1cc2ccccc2oc1=O	-13	4	-1	-1	1	0
COc1ccccc1CCc1nnc(CCC(=O)NC(C)Cc2ccsc2)o1 (stereo not drawn)	-28	9.9*	-3	-3	-11	2
COc1c2ccoc2c(OC(C)=O)c2oc(C)cc(=O)c12	-37	9.8*	-1	-3	18	-4
CCCCCOC(=O)Cn1c(=O)oc2ccccc21	10	-5	-1	-1	-10	2
Nc1c(Cl)ncnc1N/N=C/c1ccnc2ccccc12	-5	-3	0	1	2	0
COc1ccc(NC2CCCCC2NS(=O)(=O)c2ccc(C)cc2)cc1 (stereo not drawn)	-7	3	-2	21*	-34	7
COc1ccc(NC(=O)Nc2cc(C)cc(C)c2)cn1	10	-5	2	4	-1	0
CC(C)c1ccc(C2C3=C(COC3=O)Nc3cc4c(cc32)OCO4)cc1 (stereo not drawn)	-45	17*	-5	2	-51	11
Cc1ccccc1NC(=O)c1cc2ccccc2o1	12	-3	-5	14*	11	-2
O=[N+]([O-])c1ccc(S(=O)Cc2ccccc2)c([N+](=O)[O-])c1 (stereo not drawn)	7	-2	.	22*	15	-3
CCOC(=O)N1CCN(C(=O)c2ccc(C#CC3(O)CCCCC3)cc2)CC1	-2	1	-2	1	11	-2
